Screen size: about 1,400 compounds; about 100 (7.1%) were called active. No rule for the calls is given here. Not all results are given here. Entries with a potency or affinity are not part of this list.
Experiment: viability loss in Vero cells – cell-based, plate reader, cherry-pick samples, cytotoxicity control, dose response (AID 687020);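 also: compounds incubated with cells for three days before luminescence read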
Settings: series mostly up to 19.5 µM

Structure (SMILES) | outcome
CC(C)C[C@@H](CN1C(=O)C(=O)NC[C@@H]1CC(C)C)NC(=O)Cc1ccccc1 | inactive
CCNC(=O)C[C@H]1CC[C@H]2[C@@H](COC[C@H](O)CN2Cc2ccc(Cl)c(Cl)c2)O1 | inactive
C=Cc1ccc(Cn2c(C)c(C(=O)NCc3cccc(C(F)(F)F)c3)sc2=O)cc1 | inactive
Cc1cccc(C)c1NC(=O)C1(C)CSCC(=O)N1Cc1cccc(C(F)(F)F)c1 (stereo not given) | inactive
CC(=O)Nc1ccc(OCCCN2CCC(C(O)(c3ccccc3)c3ccccc3)CC2)cc1 | inactive
O=C(Nc1ccc(F)cc1)C1CCCN(S(=O)(=O)c2ccc3[nH]c(=O)ccc3c2)C1 (stereo not given) | inactive
Cc1ccc(NC(=O)C2(c3cccs3)CCOCC2)cc1C | inactive
Cc1ccc(NC(=O)CN2CCC(NC(=O)c3cccc(F)c3)CC2)cc1C | inactive
Nc1nc2c(ncn2[C@@H]2O[C@H](CNCc3ccc(F)c(N4CCOCC4)c3)[C@@H](O)[C@H]2O)c(=O)[nH]1 | inactive
CC1(c2nnnn2Cc2ccccc2)CCC(=O)N1CCCn1ccnc1 (stereo not given) | inactive
COc1ccc(NC(=O)CN(C)C(=O)CC2CCCC2)cc1 | inactive
COC(=O)c1c(-c2ccc(OC)cc2)sc2cc3c(cc12)OCO3 | inactive
Nc1sc(-c2ccccc2)cc1C(=O)NCCN1CCOCC1 | inactive
CC1CCN(C(=O)COC(=O)CNC(=O)c2ccccc2F)CC1 | inactive
COc1ccc(-c2nc(CN3CCC(C(=O)N4CCOCC4)CC3)c(C)o2)c(OC)c1 | inactive
O=C(NCC1CCCCC1)[C@H]1[C@H](CO)[C@H]2Cn3c(cccc3=O)[C@@H]1N2CCc1ccccc1 | inactive
O=C(c1cccnc1)N1CC2(C1)[C@H](c1ccccc1)[C@@H](CO)N2Cc1ccccc1 | inactive
CN(C)CC#Cc1ccc([C@H]2[C@@H](CO)N(C(=O)C3CCC3)[C@H]2C#N)cc1 | inactive
COC(=O)[C@H]1CN(C(=O)c2ccccc2)C(=O)N1 | inactive
COc1cc2cc(CCCOC(=O)CCCC(=O)O)oc(=O)c2cc1OC | inactive
O=C(CCNC(=O)OCC1c2ccccc2-c2ccccc21)NOCc1ccccc1 | inactive
Cc1cccc(C)c1OCC(=O)NNC(=O)CCCn1c(=O)oc2ccccc21 | inactive
CC(=O)NCCC(=O)Nc1cc(S(=O)(=O)N2CCCCC2)ccc1N1CCN(C)CC1 | inactive
C[C@@H]1CCCCO[C@@H](CN(C)C(=O)Cc2ccccc2)[C@H](C)CN([C@H](C)CO)C(=O)c2cc(NS(=O)(=O)c3ccc(Cl)cc3)ccc2O1 | inactive
CN(C)c1ccc2c(c1)[C@H]1C[C@@H](CC(=O)NCc3ccc(Oc4ccccc4)cc3)O[C@H](CO)[C@H]1O2 | inactive

— PubChem BioAssay AID687020 (Broad Institute, 2013)
